# The supplement of paper PMC11417369
# In all, about 25,000 sequences were measured (“ln(normalized median fluorescence intensity)”: median about 9.7, highest 2% from about 11 on). The sample as a whole holds a higher share of the highest values than the screen did.
# System: PfAP2-HC AP2 domain (GST-tagged)
# Assay: gcPBM binding intensity (ln(normalized median fluorescence intensity)); higher = stronger DNA binding
# Outline: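 Each value is the highest Masliner-normalised natural-log median intensity across replicate spots of either orientation of a probe. The probes were primer-extended double-stranded 36-bp intergenic genomic sequences on an Agilent 4 × 180k array, alongside negative controls, exposed for 1 h to GST-tagged P. falciparum DNA-binding domains expressed in E. coli. Bound protein was picked up with Alexa488 anti-GST antibody and scanned at 488 nm.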
row,Sequence,gcPBM binding intensity (ln)
1,AAAACATACCTATATACACACATATAAATATAAATA [CACACA_site6956],10.1
2,AACACCCAAAAACACACACACATACATACATACATA [CACACA_site4411],10.3
3,AAACCGTGGGAGCACACACACACACCGACACATATA [CACACA_site4338],10.4
4,AAAAAAATTTCACATTGTACTTTAATAATATACTAC [XGTACX_site7264],9.64
5,TTCTATATATAATATTGTACTTAATTATTTTATTTT [XGTACX_site2701],9.83
6,TTTTGAATATGGATCTTATATATATTAAATAAATAA [CACACA_negctrl_site344],9.09
7,TATGGTATATACAACACACACACATATGTATATATA [CACACA_site927],10.9
8,TAAAATATAAGACACACACACATATATTTATATATC [CACACA_site6248],10.5
9,AAAAAAAACAGACACATACACACAAAAATGTTATAA [CACACA_site82],10.9
10,AGCACAGACGGACACACACACATATATATATATATA [CACACA_site4341],10.8
11,TAATTTTTTTTTTTTTTTCATTCTTTTCCTTTGATT [CACACA_negctrl_site1365],9.22
12,TACACAAAAATAAACACACACACATATATATATATA [CACACA_site1000],10.2
13,TATATTTCAGGGGGGAGTACAAATTTTTTTATATAA [XGTACX_site1600],10
14,TACCCACGTATATATATACACACTAATATACACCCA [CACACA_site9381],9.88
15,ATTTCGTTCTTTTATGCACACTCAACATATAAATTA [CACACA_site8322],9.93
16,CATACCTATAGACACACACACACACGCACGCACAAA [CACACA_site6374],10.4
17,AAAAAAAAAAAACACACACACACACTAATACATACA [CACACA_site8135],10.6
18,TATAAATAAATTTATACACACACACCCATATATATA [CACACA_site8183],10.3
19,TTATTTATTCTATGTGCATGTTATTTTTTTTTTTCG [TGCATGCA_site262],9.73
20,AAAAAAAACAGACACACACACAAATATATAAAAATA [CACACA_site1172],10.6
21,TAATTATATAAATACACACACATACACCCAAATAAA [CACACA_site5819],11.1
22,CACAACATATATATATATATATATATATATATGTGT [CACACA_negctrl_site28],9.39
23,TTGTAAGAAAAACACACACACACATATATATATATA [CACACA_site795],10.3

row,Sequence,gcPBM binding intensity (ln)
1,AAATGTTCTTAAAAATGAATAATATATATATATATA [CACACA_negctrl_site796],9.41
2,ATACATTTTTGTAAAAGTACATATACATGCCCCCTT [XGTACX_site1367],9.72
3,TTAAACTTGAAACACACACACACACCGATATAAAAA [CACACA_site4578],10.5
4,AAACGTACATAATACACACACATGTATACATATAAA [CACACA_site2048],10.2
5,AAACTATTCACTATAATACATTAGAAGTGAATAAAA [TGCATGCA_negctrl_site498],9.64
6,AATAATACAAAAGTTCAACAAAAAAAAAAAAAAAAT [CACACA_negctrl_site952],9.75
7,ATTTAATACAAATACACACACAAATAAATACAGATA [CACACA_site5956],10.2
8,AAATAAATAATATGTAAACACACAAAAAATAAAAAT [CACACA_site8307],10.3
9,ATGTATATGATTAAATGTACGTAAACAAATTTGTAA [XGTACX_site8174],9.81
10,ATACATCAAGGACACACACACACACCCACACCCACA [CACACA_site8013],11.1
11,TTAATGTACAGACACCCACACACAAACAAATATATA [CACACA_site8888],10.2
12,CATATAAAAGGACACACACACACATATATATATATA [CACACA_site4674],11.6
13,AACTTGTATATATACACACACACACTATCTTTTTTT [CACACA_site8601],10.9
14,TATATAAACACGTACACACACATATCTGTATTTATA [CACACA_site5858],10.4
15,TTTAAATCGTTAAAAACACACAAAAAAAATCAATTA [CACACA_site2519],9.59
16,AAAAATAAAGAAACAGGTACGCATATATTAAGATAT [XGTACX_site8097],9.98
17,TGTGCCCAAAATTATGCACACACCTAAAATTAATTT [CACACA_site2914],9.85
18,CTTATATTAAAACACACACACGCACAAAACAGAAAT [CACACA_site1462],11
19,AAAAAAAAGAAAAACACACACATATTTATTTATAAC [CACACA_site6600],10.2
20,TATTATTATTTTATGGTGCAAAAAAAAAAAAAAAAA,8.83
21,AAAAAAAACGCACATACACACACACCCATATATATA [CACACA_site9118],10.4
22,AAAAAACACGCGCACACACACACACGCGCCCACATA [CACACA_site7106],11.1
23,TTGTATATATTTATATGTACATATATTACTTTTGCT [XGTACX_site2449],9.83

row,Sequence,gcPBM binding intensity (ln)
1,AAAAAAAAAAAAAACACACACACACGCAAATACATA [CACACA_site6474],11.4
2,AATAAATTTAGACACACACACACATATAAATAAATA [CACACA_site6531],11.1
3,ACGCACGAAATAAATACATGCATATTGTAAAAATTA [TGCATGCA_site310],9.48
4,AAAAAAAACGAACACACACACATACAAAATCTATAT [CACACA_site6795],11.1
5,TTGTGTACATATTAAGTGCATATATATATATATATA,10.4
6,AACATATACACGAACACACACACATATATATATATA [CACACA_site502],11.6
7,AAGAAATATTTATACACACACACAAACATATATATA [CACACA_site1912],10.5
8,GAGAACATTGATACACGTACATAAGTTATAAGTATT [XGTACX_site7665],9.71
9,TAAAATAAAACAAACACACACACACCCCCACAAAAA [CACACA_site3850],10.8
10,TACTTACATATAATAACACACAAGAAAAAAATAAAA [CACACA_site1033],9.83
11,ATATAAAATAGACACGCACACAAAAAAAAAAAAAAA [CACACA_site3522],10.4
12,ATTTTTTCTTTTTTTTTTCCGTTTTTTTGGACATTT [CACACA_negctrl_site1174],9.75
13,AAAAAAAAATTAAAAACACACATATAAATAAATATA [CACACA_site6845],9.8
14,AAGAATTATTTTTTATGTACTTATATGTCAATTTTC [XGTACX_site6676],9.68
15,TATATATATTTATACACACACATATATTTATATATT [CACACA_site484],9.97
16,CACAGACACCCATACACACACATACCCATATATATA [CACACA_site5023],10.3
17,TATAAAGACACGTACACACACTAAGTATATCCAATA [CACACA_site6855],10.5
18,TTCCACATTTTACAGACACACACAATTTATATTACG [CACACA_site8572],10.1
19,ATACAACAGATATATACACACATATAACAATAATAA [CACACA_site7560],10
20,ATTTCTTATTAAATTACACACAAAGTAAATAAATCT [CACACA_site3924],9.54
21,AACTTTGGCAAACACACACACACACCCACACCCACA [CACACA_site588],10.5
22,AGGGTTACAAGAGGAACACACAAAAAAATAAATAAA [CACACA_site1436],10
23,AGCACCCACCAACACACACACACACCCACCCACCCA [CACACA_site8011],11.2

row,Sequence,gcPBM binding intensity (ln)
1,ATATATATTTATAATCGTACGTACCTAACAATACAA [XGTACX_site4510],9.62
2,CACAAGAAAGTTCACACACACACATATATATATATA [CACACA_site6009],10.1
3,TACATACACAGACACACACACATATATATATATATA [CACACA_site3557],10.9
4,CATACATACAAACACACACACACACCCATATATATA [CACACA_site2918],11.1
5,CAGTTTAATTTACATAGTACATAATATTTTAATTTT [XGTACX_site1793],9.65
6,GATAATTACGGACACACACACACACGCACAACTAAA [CACACA_site7254],10.7
7,GTTACACAAACAAACACACACACACGCACGCACAAA [CACACA_site7191],11.3
8,TATTTGTAAAAATTGTGTACTTAGAAAATTCCAAAA [XGTACX_site6007],9.22
9,GATTTATACAAATATGTACACACTAAATATATATTA [CACACA_site455],9.83
10,AAAAAAAACAGACACACACACAAATACATACACAAA [CACACA_site705],10.5
11,GTATTACAACGACACACACACCTATATATCATAGTA [CACACA_site7877],10.5
12,TGCAAGGAAAAACACACACACACATAAATGTATATA [CACACA_site751],10.4
13,AGGTTATATATGAACAAAAATAAAATATTCATAGGC [TGCATGCA_negctrl_site46],9.77
14,TGGGATAGATCATTTACACACACAAAAAAAAAAAAA [CACACA_site2140],9.89
15,CATATAAAAAGACACACACACACATATATATATATA [CACACA_site940],10.8
16,AAATTTGGCAGACACACACACACACGCACACGCACA [CACACA_site6423],11.5
17,TACATACACGGACACACACACATATATATATATATA [CACACA_site5883],10.7
18,AATCGTGTTCTGAATACACACTAATACAAATTTGTA [CACACA_site6058],9.75
19,AAAAAAAAAAAAAACACACACACAATAGTATATAAA [CACACA_site957],10.3
20,CATAAAATATAAAACACACACACATATATTTATATA [CACACA_site6247],10.5
21,TATATATATATATACACACACACACCCATATATATA [CACACA_site2538],10.4
